Here are results for 40 compounds from PubChem BioAssay (NCI).

“And” between values parts separate entries of the source, which are not always exact repeats. Equal entries are not always repeated. This is part of a sample that, as a whole, favours compounds with a hit. Of some 83,000 tested, about 20% had one in any assay.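 Each cell line was grown in a 96-well plate and treated with one concentration of compound for 48 hours. Values below 10 were considered active.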 Unmarked numbers belong to inactive results. The source made the active and inactive calls.

The test system of this test is MDA-MB-468 breast. The experiment in a line: NCI-60 one-dose screen, 48 h (100 = growth as untreated, 0 = no growth, -100 = all killed). Conditions: 10 µM unless noted.
Take `O=c1oc2ccccc2cc1-c1csc(N/N=C/c2cc3ccccc3nc2Cl)n1`: the growth was 105%.
For `CN(C)Cc1ccccn1`, the growth is 105%.
Turning to `S=C1SCN(Cc2ccccc2)CN1Cc1ccco1`, the growth was 31.9%.
In the case of `CCCCCCCCn1cc(C2=C(c3coc4ccc(OC)cc34)C(=O)NC2=O)c2ccccc21`, the growth was 103%.
In the case of `NS(=O)(=O)c1cccc(Nc2nc(SCC(=O)c3ccc(Cl)cc3)nc3ccccc23)c1` it was 80.1%.
With `CCN(CC)CCOc1ccc2ccc(=O)oc2c1` the figure was 86%; with `Cc1ccccc1NC(=O)N/C(N)=N/c1nc(C)c(C)s1`, -7.08% (active).
Consider `FC(F)c1nc2ccccc2n1-c1nc(N2CCOCC2)nc(N2CCOCC2)n1`, for which the growth was -43.2% (active).
With `Cc1cn(C2CC(F)C(CO)O2)c(=O)[nH]c1=O` (stereo not given) the figure was 90.7%.
As for `CCCCCCCCCCCC[n+]1ccc(CCCCCCCCC)cc1`, the growth is -53.8% (active).
On to `CN(C)c1nc(-c2cccs2)n2nc(-c3ccco3)cc2n1`, for which the growth was 7.52% (active).
In the case of `CN1CCN(Cc2ccc(NC(=O)c3cncc(C#Cc4cncc5[nH]ncc45)c3)cc2C(F)(F)F)CC1` it was 16.6%.
In the case of `COc1cc(C(=O)NNC(=O)c2ccccc2C(=O)O)cc(OC)c1OC` it was 48.6%; in that of `COc1cc(NCCCN)c2ncccc2c1`, 76%.
For `O=C(/C=C/c1c[nH]c2ccccc12)c1cc2ccccc2o1`, the growth is 121%.
Take `COc1ccc(C(=S)N2CCN(c3ccccc3Cl)CC2)cc1OC`: the growth is 92.1%.
With `O=C(c1ccc(F)c(F)c1Nc1ccc(I)cc1F)N1CC(O)([C@@H]2CCCCN2)C1` the figure was 25.2%; with `O=[N+]([O-])c1ccc2nc(N/N=C/c3ccc(O)cc3)sc2c1`, 64.2%; with `COc1cc2ncn3c(=O)c4c5c(sc4nc3c2cc1OC)CCCC5`, 101%.
As for `CCOC(=O)c1ccc(Nc2ncnc3ccc(NC(=O)c4ccccc4)cc23)cc1`, the growth was 88.9%.
In the case of `O=C(CSc1nc2ccccc2c(=O)n1-c1ccccc1)Nc1ccc(-c2nc3ccc([N+](=O)[O-])cc3[nH]2)cc1` it was 81.5%.
In the case of `Nc1ccc(-c2ccncc2)cc1NC(=O)N1CCCC1` it was 94.2%.
With `CCCCNC(=O)Oc1ccc2c(=O)c3sc4c(=O)c5ccccc5c(=O)c4c3c(=O)c2c1` the figure was -48.3% (active); with `COc1cc(-c2nc(C(=O)NCC(=O)NO)nn2-c2ccc(Cl)cc2)cc(OC)c1OC`, 112%.
On to `COc1ccc(-c2nc(-c3cc(OC)cc(OC)c3)[nH]c2-c2ccc(OC)cc2)cc1`, for which the growth was 31.4%.
In the case of `CC1=CC(=O)c2cccc(NC3=NCCO3)c21` it was 107%; in that of `C=C(C)[C@@H]1CC[C@]2(CO)CC[C@]3(C)[C@H](CC[C@@H]4[C@@]5(C)CCC(NCCc6ccc(O)cc6)C(C)(C)[C@@H]5CC[C@]43C)[C@@H]12` (stereo not given in full), -91.7% (active); in that of `C=C1C(=O)O[C@H]2[C@H]1CC/C(COC(=O)/C=C/C(=O)NCc1ccc(Cn3c(=O)sn(-c4ccccc4)c3=O)cc1)=C\CC[C@@]1(C)O[C@@H]21`, -43.4% (active).
With `NC(CSC(c1ccccc1)(c1ccccc1)c1ccc(F)cc1)C(=O)O` (stereo not given) the figure was -41% (active); with `Cc1cccnc1NC(=S)Nc1ncccc1C`, 71.9%; with `Cc1ccc(-c2nc(SCC(=O)c3ccccc3)nc(Nc3ccc(S(N)(=O)=O)cc3)c2C#N)cc1`, 113%.
In the case of `CC[C@H](C)[C@H](N)C(=O)O` it was 99.9%; in that of `Cn1c2c(c3ccc(Cl)cc31)-n1cccc1C2=O`, 104%.
For the compound `Nc1c(C(=O)Nc2cccc3ccncc23)sc2nc3c(cc12)C(=O)CCC3`, the growth was -12.6% (active).
With `CCCCOc1ccc(Nc2cc(Cl)ccc2C(=O)O)cn1` the figure was 99.6% and 103%; with `CN(C)S(=O)(=O)Oc1ccc(-c2sc3cc(OS(=O)(=O)N(C)C)ccc3c2C(=O)c2ccc(OCCN3CCCCC3)cc2)cc1`, 61.7%; with `COc1cc(C(=O)c2c(-c3ccccc3)oc3c(OC)cccc23)cc(OC)c1OC`, 18.4%.
As for `COC(=O)[C@]12CC[C@@H](C)[C@H](C)[C@@H]1C1=CC[C@@H]3[C@@]4(C)C/C(=N\O)[C@H](O)[C@@]5(C)COC(=C45)C[C@@]3(C)[C@]1(C)CC2`, the growth is -71.7% (active).
Regarding `Cc1ccc(/C=C2/C(=O)Nc3cc(Cl)c(-c4csc(N)n4)cc32)cc1`, the growth was 15.2%.
With `COC(=O)CCCCN=Cc1c(O)c(O)c(C(C)C)c2cc(C)c(-c3c(C)cc4c(C(C)C)c(O)c(O)c(C=NCCCCC(=O)OC)c4c3O)c(O)c12` the figure was 18.6%.
